{"source": "ChEMBL document CHEMBL3433997", "about": "“St. Jude Leishmania screening dataset” (2016)", "data": [{"molecular_target": "Solute carrier family 2, facilitated glucose transporter member 1 (Homo sapiens) (UniProt P11166)", "sequence (P11166 whole entry)": "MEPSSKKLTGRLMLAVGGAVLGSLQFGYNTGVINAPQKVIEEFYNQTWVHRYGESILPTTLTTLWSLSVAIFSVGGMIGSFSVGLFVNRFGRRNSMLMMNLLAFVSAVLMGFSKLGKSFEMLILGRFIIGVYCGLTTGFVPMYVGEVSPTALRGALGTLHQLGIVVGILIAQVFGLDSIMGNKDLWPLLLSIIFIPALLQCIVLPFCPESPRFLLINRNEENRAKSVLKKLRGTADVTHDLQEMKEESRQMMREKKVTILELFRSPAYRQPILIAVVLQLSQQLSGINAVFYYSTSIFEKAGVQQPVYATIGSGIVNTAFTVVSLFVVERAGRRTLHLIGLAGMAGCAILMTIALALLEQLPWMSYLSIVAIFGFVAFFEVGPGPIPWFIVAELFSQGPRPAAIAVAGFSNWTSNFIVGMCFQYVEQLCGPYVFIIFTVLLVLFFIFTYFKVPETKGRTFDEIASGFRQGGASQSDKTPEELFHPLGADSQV", "assay": "ST_JUDE_LEISH: Cytotoxicity at 2uM final concentration against transgenic Leishmania Mexicana promastigotes LmGLUT1 that are glucose transport deficient and complemented with the human glucose transporter GLUT1. Activity is measured by DNA content using SYBR green in vitro", "type": "functional", "units": {"inhibition": "%"}, "values": [{"smiles": "CN(C)c1cc(NC(=O)Nc2ccc(SC(F)(F)F)cc2)c2ccccc2n1", "inhibition": -0.23}, {"smiles": "Fc1cccc(COc2ccc(Nc3ncnc4sc(C#CCNC5CCCC5)cc34)cc2Cl)c1", "inhibition": 2.71}, {"smiles": "O=C(c1ccc(-c2cnc3[nH]cc(-c4ccc(C(=O)N5CCOCC5)cc4)c3c2)cc1)N1CCOCC1", "inhibition": -0.49}, {"smiles": "Cc1cc(N[C@@H](Cc2ccccc2)C(=O)NC2CCCC2)nc(NCCCOC(C)C)n1", "inhibition": 7.62}, {"smiles": "N#Cc1ccc2c(c1)CCN(CCC1CCC(NC(=O)c3ccc(-c4ccccn4)s3)CC1)CC2", "note": "(stereo not given)", "inhibition": 13.3}, {"smiles": "COc1ccc2nccc([C@@H](O)CN3CCC(NC(=O)c4ccc5nc(-n6cccc6)sc5c4)CC3)c2c1", "inhibition": 6.02}, {"smiles": "CC(C)(C)CCN1CCC(NC(=O)c2ccc(-c3cccc(C(F)(F)F)c3)s2)CC1", "inhibition": 1.71}, {"smiles": "CC(C)CCN1CCC(Oc2ccc(NC(=O)c3ccsc3)cc2Cl)CC1", "inhibition": -0.7}, {"smiles": "O=C(Nc1ccc(C(F)(F)F)cc1)c1cccc(S(=O)(=O)NCC2CCCN(CC3CCCCC3)C2)c1", "note": "(stereo not given)", "inhibition": 5.71}, {"smiles": "Cc1cccc2nc(-c3cccc(-c4cccc(NC(=O)c5ccc(C(N)=O)cc5)c4)c3)[nH]c12", "inhibition": 0.33}, {"smiles": "COc1cc(Cc2cnc(N)nc2N)cc(OCCNC(=O)OCc2ccccc2)c1OC", "inhibition": -1.11}, {"smiles": "CCCNCc1ccc(-c2ccc(CN(C(=O)c3nn(-c4ccccc4)nc3C)C(C)CN(C)C)cc2)nc1", "note": "(stereo not given)", "inhibition": 1.37}, {"smiles": "Cc1noc(-c2ccc3c(c2)CCN(CCC2CCC(NC(=O)c4cc5ccccc5[nH]4)CC2)CC3)n1", "note": "(stereo not given)", "inhibition": 2.93}, {"smiles": "CCOC(=O)c1ccc(NC(=O)Nc2ccc(-c3ccc(-c4nc5cc(C(F)(F)F)ccc5[nH]4)cc3)cc2)cc1", "inhibition": -1.59}, {"smiles": "CC1CCCCC1N(C)C1CCN(CCCNC(=O)C=Cc2ccccc2Cl)CC1", "note": "(stereo not given)", "inhibition": -0.22}, {"smiles": "COc1ccc(Cc2cnc(N)nc2N)cc1OCCCOc1ccccc1", "inhibition": -0.49}, {"smiles": "CNC(=O)c1nc(-c2ccccc2)[nH]c1NC(C)=O", "inhibition": 2.72}, {"smiles": "N#Cc1cccc(NC(=O)Nc2cccc(-c3cccc(-c4nc5cc(F)ccc5[nH]4)c3)c2)c1", "inhibition": 9.7}, {"smiles": "COc1cc(Cc2cnc(N)nc2N)c2c(c1OC)OC(C)(C)C=C2", "inhibition": 4.17}, {"smiles": "CCc1nc2nc(C)cc(Nc3ccc4c(c3)OCCO4)n2n1", "inhibition": 2.89}, {"smiles": "COc1cccc(C2CCN(CCN3CCC(CNC(=O)c4ccc(-c5ccc(C(F)(F)F)cc5)cc4)CC3)CC2)c1", "inhibition": -0.53}, {"smiles": "Cc1sc2ncnc(Sc3nnc(N)s3)c2c1C", "inhibition": 2.03}, {"smiles": "Cc1cc(=O)[nH]c(-n2nc(C)cc2NC(=O)C2(c3ccc(Cl)cc3)CCCC2)n1", "inhibition": 61.6}, {"smiles": "COc1ccc(C2CC(c3ccccc3)=NN2C(=O)c2ccc(Br)o2)cc1", "note": "(stereo not given)", "inhibition": -0.17}, {"smiles": "COc1ccc(O)c(Cc2cnc3nc(N)nc(N)c3c2C)c1", "inhibition": 12.3}]}]}
